Assay results reported in the supplement of paper PMC4206467.

Each molecule was assayed on Perkinsus marinus PRA240 (assay: ATP content (proliferation) relative to DMSO control; higher = more parasite growth (less inhibition)). Settings: 20 µM; 4 days.
Procedure: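 Perkinsus marinus PRA240 trophozoites (2-5x10^6 cells/ml, 100 µl, 96-well) were exposed once to MMV Malaria Box compounds at 20 µM (0.1% DMSO) in triplicate. ATP content (ATPlite bioluminescence) was read at day 4 post-exposure and normalised to DMSO + cells control wells (100% activity). Compounds were identified by joining plate and well to the Malaria Box list.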

Structure (SMILES)	ATP content
COc1cccc(O)c1CN1CCC2(CCCN(Cc3ccc(F)cc3)C2)C1 (configuration not stated)	70.7%
Cc1ccc(C2CC(C(F)(F)F)n3nc(C(=O)N4CCN(C(c5ccccc5)c5ccccc5)CC4)cc3N2)cc1 (configuration not stated)	144%
CC(C)(C)c1ccc2c(c1)CN(Cc1ccc(Cl)cc1)CO2	107%
OC(CNC1CCCCC1)Cn1c2ccc(I)cc2c2cc(I)ccc21 (configuration not stated)	4.02%
O=C(NC1CCCC1)c1ccc(N2CCC(NCc3cccc(C(F)(F)F)c3)CC2)cc1	103%
COc1cccc(C(=O)Nc2ccc(-c3nc4ccccc4[nH]3)cc2)c1	108%
O=C(NCCCN1CCC(N2CCCCC2)CC1)C1=Cc2cc(Br)ccc2OC1	224%
COc1cc2c(cc1OC)C1=NNC(=O)C1=NC(C)(C)C2	42.2%
CCCc1c(C)nc2ccccc2c1O	28.8%
O=C(NC1CCCCC1)C(c1cccs1)N(CCc1ccccc1)C(=O)c1ccco1 (configuration not stated)	101%
CCCCc1c(C)nc2c(OC)cccc2c1O	37.3%
CCc1ccc(CNCC(O)c2ccccc2)cc1 (configuration not stated)	60.8%
CCN1CCN(c2cc(C)c3cc(NC(=O)c4ccc(OC)c(OC)c4)ccc3n2)CC1	91.6%
O=c1cc(NC2CCN(CCCc3ccccc3)CC2)c2cc(Cl)ccc2o1	167%
O=C(Nc1ccc(N2CCCCC2)c(Cl)c1)c1ccc(Br)o1	33.7%
O=C(NCc1ccco1)C1CCN(S(=O)(=O)c2ccc(Br)cc2)CC1	147%
CC(C)=CCN1CCC(C(=O)Nc2ccc(-c3nc4ccccc4[nH]3)cc2)CC1	81.5%
CN1C=C(c2ccc3ccccc3n2)C(c2c[nH]c3ccccc23)c2ccccc21 (configuration not stated)	108%
OC1CCCCC1C1(NC(=S)Nc2ccccc2)CCCCC1 (configuration not stated)	127%

Structure (SMILES)	ATP content
CCOC(=O)C1(Cc2ccccc2)CCN(Cc2cccc(OC)c2O)CC1	143%
c1ccc2c(NCCc3c[nH]c4ccccc34)c3ccccc3nc2c1	179%
Cc1cc(=O)oc2c1ccc1oc(C(=O)c3ccccc3)c(C)c12	154%
COc1ccc(-c2cc3c(nn2)-c2ccccc2C3=O)cc1	32.7%
CCC(O)c1ccc(Br)cc1NC(=O)c1cccc(Cl)c1 (configuration not stated)	127%
Cn1c(=O)n(C)c2cc(CNCCNc3ccnc4cc(Cl)ccc34)ccc21	132%
CCOc1cc(Br)c(C(C)NC(=O)c2cccc(OC)c2)cc1OCC (configuration not stated)	115%
Cc1ccc(OCCCCCCNCCO)c(C)c1	164%
FC(F)(F)c1cccc(Nc2nc3ccccc3nc2Nc2cccc(C(F)(F)F)c2)c1	155%
O=C(c1ccccc1F)N(Cc1ccc(Cl)cc1)c1ccccn1	59%
Cc1cccc(-n2ncc3c(=O)[nH]c(-n4nc(C)cc4NC(=O)c4cc5ccccc5o4)nc32)c1	19%
CCOc1cc(Cl)c(C(C)NC(=O)c2ccccc2)cc1OCC (configuration not stated)	91.1%
Cc1ccnc(NC(c2cccc(OCc3ccccc3)c2)c2ccc3cccnc3c2O)c1 (configuration not stated)	57.2%
O=C(CSc1ccc2nnc(-c3cccc(F)c3)n2n1)Nc1ccc2c(c1)OCO2	102%
COc1ccc(N2CCN(C(CNC(=O)CC(C)(C)C)c3ccc4c(c3)OCO4)CC2)cc1 (configuration not stated)	211%
COc1ccc(C2C(C(=O)Nc3cccc(OC)c3)c3ccccc3C(=O)N2C2CCCCC2)cc1 (configuration not stated)	94.3%
COc1ccc(C)c2sc(N(Cc3cccnc3)C(=O)c3ccc(C#N)cc3)nc12	87.4%
CCCCNCC(O)(c1ccc(Cl)cc1)c1ccc(Cl)cc1	103%
